Screening results: PubChem, several laboratories
In the library only some 1.8% were active in any assay of this set; here they are far more common.
ARNT TACC3 PPI: disruptors of human ARNT/TACC3 interaction; Q9Y6A5; AlphaScreen His-ARNT PAS-B/GST-TACC3 binding, luminescence; TACC3 fragment carries E629A point mutation; inhibition, % at 9.99 µM; 390,000 tested, 0.66% active;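 active means mean inhibition of replicates at least 50% and at least half of replicates each reaching 50%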;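 further: 0% = complete ARNT plus TACC3 wells and 100% = ARNT alone without TACC3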
INS-1E GSIS act: primary screen for activators of insulin secretion dependent on glucose, INS-1E cells, GLuc reporter luminescence | INS-1E GLuc reporter insulin secretion, 2-3 h | activation, % at 16.6 µM | 370,000 tested, 0.61% active | AID 743287;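 active means lowest replicate activation of at least 40%, so every replicate reaches that level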;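 further: 0% = median of neutral control wells and 100% = median of IBMX positive control wells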
CendR NRP1 mod: NRP-1/CendR interaction modulation | O14786 | FAM-RPARPAR peptide binding to NRP-1, fluorescence polarization | inhibition, % at 25 µM | 360,000 tested, 0.85% active;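 active means inhibition or corrected inhibition above about 18%, plus a signal ratio from 0.5 to 1.5, limit read from the data, passing the limit was not always enough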
Target sequence (O14786 whole entry, looked up): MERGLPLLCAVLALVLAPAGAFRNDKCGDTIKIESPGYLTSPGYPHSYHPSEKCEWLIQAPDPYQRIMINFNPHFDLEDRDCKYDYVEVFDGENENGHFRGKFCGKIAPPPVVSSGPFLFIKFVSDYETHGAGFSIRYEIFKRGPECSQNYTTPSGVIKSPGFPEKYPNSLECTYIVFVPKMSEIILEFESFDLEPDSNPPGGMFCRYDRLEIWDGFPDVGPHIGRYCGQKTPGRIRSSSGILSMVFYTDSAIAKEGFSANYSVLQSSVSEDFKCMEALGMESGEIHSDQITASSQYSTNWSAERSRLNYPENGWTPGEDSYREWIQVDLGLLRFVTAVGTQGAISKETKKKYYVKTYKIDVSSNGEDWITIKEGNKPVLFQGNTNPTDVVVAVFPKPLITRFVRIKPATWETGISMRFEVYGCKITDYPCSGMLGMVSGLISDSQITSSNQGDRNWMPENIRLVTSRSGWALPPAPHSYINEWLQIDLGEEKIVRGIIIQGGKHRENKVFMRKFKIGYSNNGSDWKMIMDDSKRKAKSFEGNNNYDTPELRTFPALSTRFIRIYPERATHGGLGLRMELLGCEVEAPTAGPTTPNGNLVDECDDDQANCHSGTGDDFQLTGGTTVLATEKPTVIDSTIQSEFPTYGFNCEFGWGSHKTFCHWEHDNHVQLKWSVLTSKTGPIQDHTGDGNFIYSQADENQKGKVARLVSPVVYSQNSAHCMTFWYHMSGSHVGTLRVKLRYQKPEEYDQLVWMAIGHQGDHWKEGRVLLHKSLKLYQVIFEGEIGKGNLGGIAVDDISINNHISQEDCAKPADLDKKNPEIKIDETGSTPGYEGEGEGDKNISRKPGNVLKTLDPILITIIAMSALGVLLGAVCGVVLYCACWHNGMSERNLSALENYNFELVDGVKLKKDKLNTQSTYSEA
iPSC survival up: enhancers of human iPSC single-cell survival | AID 602274 | 360,000 tested, 0.044% active | hiPSC single-cell survival, ATPlite luminescence; 100% = ROCK inhibitor wells, 0% = DMSO | survival enhancement, % at 20 µM; in the data active means survival enhancement above about 18%;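 further: cells exposed to compounds for 16 hours before the ATP read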
ABCB6 inh MLPCN: blocks the human ABCB6 transporter | K562-ABCB6 porphyrin accumulation, flow cytometry, 1 h; stronger effect = lower value | fluorescence ratio to DMSO, % at 10 µM | 360,000 tested, 0.19% active;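 active means fluorescence ratio to DMSO below 75%, the collection mean minus 3 SD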;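 further: signal is porphyrin accumulated inside mitochondria; 100% equals median channel fluorescence of DMSO control wells; lower ratio means ABCB6 inhibition with less porphyrin fluorescence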
* = called active by the depositor; nt = no result given.

SMILES	ARNT TACC3 PPI	INS-1E GSIS act	CendR NRP1 mod	iPSC survival up	ABCB6 inh MLPCN
O=c1cc(Cl)[nH]c(=O)n1CCNc1ncc(C(F)(F)F)cc1Cl	-14	3	-154	-1	100
CCOC(=O)C1=C(O)C(=O)N(c2ccccc2)C1c1cccc([N+](=O)[O-])c1 (centres undefined)	2	nt	26*	0	96
O=C(c1cccs1)N(Cc1ccc(Cl)cc1)C1CCS(=O)(=O)C1 (centres undefined)	-10	48*	4	0	101
O=C(C[C@@H]1C[C@@H]2c3cc(NC(=O)NC4CCCC4)ccc3O[C@@H]2[C@H](CO)O1)NCc1cccnc1	nt	-7	nt	nt	nt
COCC(=O)Nc1ccc2c(c1)[C@@H]1C[C@@H](CC(=O)NC3CCCC3)O[C@H](CO)[C@@H]1O2	-1	-5	nt	nt	nt
Cc1nccn1-c1ncnc2sc3c(c12)CCCC3	-4	67*	-5	1	99
CC(Sc1nnnn1C1CC1)C(=O)N1c2ccccc2NC(=O)C1(C)C (centres undefined)	-16	6	26*	0	97
CC(C)NC(=O)N(C)C[C@@H]1Oc2ccc(NC(=O)CCCN(C)C)cc2C(=O)N([C@H](C)CO)C[C@H]1C	2	2	nt	nt	nt
Fc1ccc(-c2cc(C(F)(F)F)nc(NCc3cccs3)n2)cc1	nt	36	30*	-1	96
COc1ccc(-c2cc(C(F)(F)F)nc(SCCC(=O)Nc3cc(C)on3)n2)cc1	-3	nt	9	-2	105
Cc1cc(=O)oc2cc(NS(=O)(=O)c3ccc(F)cc3)ccc12	-6	-13	37*	-1	92
C[C@@H]1CN([C@H](C)CO)C(=O)c2cc(C3=CCCC3)cnc2O[C@@H]1CN(C)Cc1cccc(F)c1	-2	2	nt	nt	nt
O=C(c1cccnc1)N1CCCCN2[C@H](C1)[C@H](c1ccc(C#Cc3ccccc3)cc1)[C@@H]2CO	2	nt	nt	nt	nt
CN(C)CCCOC(=O)c1cc2ccccc2o1	0	nt	24*	0	90
CC1CC(=O)c2c(cc3c(-c4c(O)cc(O)c5c(O)c6c(cc45)OC(C)CC6=O)c(O)cc(O)c3c2O)O1 (centres undefined)	96*	nt	-7	-3	134
NS(=O)(=O)c1ccc(CCNC(=O)c2cc(-c3ccccc3)nc3ccccc23)cc1	-1	14	30*	-1	94
CCCC#Cc1ccc([C@H]2[C@@H](CO)N3C(=O)CN(C(=O)c4cccc(F)c4)C[C@@H]23)cc1	nt	-12	nt	nt	nt
COc1cc2c(C#N)c(N3CCN(C)CC3)nc(N)c2c(N)n1	-11	nt	-10	-3	97
COc1cccc(NC2=C(NCCO)C(=O)c3ccccc3C2=O)c1	47*	1	14	0	104
CCc1ccc(-c2cc3c(=O)n(CC(=O)NCCCN4CCN(CC)CC4)nc(C)n3n2)cc1	0	15	24*	-1	101
CCN1[C@H](C(=O)NC2CCCC2)[C@@H](CO)[C@@H]2Cn3c(ccc(-c4ccccc4F)c3=O)[C@@H]21	-9	4	nt	nt	nt
O=C1CC(=O)Nc2cc(S(=O)(=O)NCc3cccs3)ccc2N1	-1	41*	10	1	92
COc1nc(-c2ccccc2)ccc1-c1noc(-c2ccco2)n1	-6	nt	-19	-3	101
Cc1nnsc1C(=O)N1CCCC(Nc2ccc(C(C)C)cc2)C1 (centres undefined)	-3	8	16	0	95
CC(C)(C)C1CCc2c(sc(NC(=O)c3cccs3)c2C(N)=O)C1 (centres undefined)	-1	45*	11	-5	98
SMILES	ARNT TACC3 PPI	INS-1E GSIS act	CendR NRP1 mod	iPSC survival up	ABCB6 inh MLPCN
O=C(Cc1ccccn1)NCC[C@H]1CC[C@@H](NC(=O)Nc2ccccc2)[C@@H](CO)O1	15	20	nt	nt	nt
Cc1ccsc1/C=C1\SC(=S)N(CC2CCCO2)C1=O (centres undefined)	13	-8	0	1	99
C/C=C/c1cccc(-c2nc(C(=O)N3CCN(C)CC3)cc3c2[C@@H](CCO)N(C(=O)NC(C)C)C3)c1	nt	14	-1	0	98
CCO[C@@H]1OC(C(=O)NCc2ccccc2)=C[C@H](C)[C@H]1CCCO	5	21	26*	-1	92
CCOC(=O)C1=C(C)NC(C)=C(C(=O)OCC)C1C(=O)OCC(N)=O	2	6	6	-1	103
CC(=O)N1C[C@@H]2C(c3ccccc3)[C@H](C1)N2CC(F)(F)F (some centres undefined)	nt	2	nt	nt	nt
O=C(CSc1c2c(nc3ccccc13)CCCC2)NCc1ccco1	-9	0	-8	-2	97
NC(=O)C1CCN(c2nc(-c3ccccc3)nc3ccccc23)CC1	-1	58*	4	3	94
COc1ccc(-c2ccc(-c3nc4c(c(=O)[nH]c(=O)n4Cc4ccccc4)n3C)o2)c([N+](=O)[O-])c1	24*	4	-16	3	98
O=C1c2ccccc2C(=O)N1OCCCN1C(=O)c2ccccc2S1(=O)=O	-4	11	1	-2	31*
COc1ccccc1/C=N/NC(=O)CN(C1=NS(=O)(=O)c2ccccc21)c1ccccc1	23	-26	26*	-1	102
COc1ccc2c3c([nH]c2c1)[C@@H](CO)N(C(=O)Nc1ccc(F)cc1)CC31CCN(S(=O)(=O)c2cccs2)CC1	nt	2	nt	nt	nt
C[C@H]1CC=CC[C@H](c2ccc3c(c2)OCO3)NC(=O)[C@H](Cc2ccccc2)N(C)C(=O)c2ccccc2O1 (mixture of isomers)	nt	-13	nt	nt	nt
O=C(CSC1CN(C(c2ccccc2)c2ccccc2)C1)N/N=C/c1ccccc1	6	-14	41*	0	97
COc1ccc2c3c([nH]c2c1)[C@@H](CO)N(S(=O)(=O)c1cn(C)cn1)CC31CCN(Cc2ccccc2F)CC1	nt	13	nt	nt	nt
COc1ccc(CN2CC3(C2)CN(Cc2ccc4c(c2)OCO4)[C@H](CO)c2[nH]c4cc(OC)ccc4c23)cc1	nt	-9	nt	nt	nt
Cc1cccc(S(=O)(=O)N2C[C@@H]3N[C@H](C2)C3c2ccc(-c3ccccc3C)cc2)c1 (some centres undefined)	nt	35	nt	nt	nt
C[C@H](CO)N1C[C@H](C)[C@@H](CN(C)C(=O)C2CCC2)Oc2cc(Br)ccc2S1(=O)=O	nt	8	nt	nt	nt
Cc1ccc(S(=O)(=O)NCCNC(=O)N2CCOCC2)cc1	-3	nt	-9	0	99
C/C=C/c1ccc([C@H]2[C@@H](CO)N[C@@H]2CNC(=O)C2CCCCC2)cc1	nt	-2	nt	nt	nt
Cc1cc(C)n(-c2nnc3n2N=C(c2c[nH]c4ccccc24)CS3)n1	2	nt	23*	7	91
Cc1cc(C)c(S(=O)(=O)/N=C2/C=C(SCC(=O)O)C(=O)c3ccccc32)cc1C	74*	nt	-83	-2	139
Cc1ccc(NC(=O)C2=CC(c3ccc(C)cc3)=NS(=O)(=O)N2C)cc1	5	nt	21*	-1	101
